A short description of this assay: probe aLAP1 signal on lysate-treated microarray – cell lysate, small-molecule microarray, COS7 lysate, primary screen (AID 1124).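 Further: lysate comes from COS7 cells expressing LAP1 and is applied at 0.3 µg/mL; score merges spot fluorescence near 667 nm with signal-to-noise over triplicate slides.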 The conditions noted are these: probe aLAP1, fluorescence, higher = more signal.
With `CSCC[C@@H]1NC(=O)CC=C[C@@H](C)COC(=O)[C@H](C)COC1=O`, the composite z-score was -0.848.

Compound `CC1(C)O[C@H]2O[C@H]([C@H](O)CON=C3[C@H]4CCn5c(=O)n(-c6ccccc6)c(=O)n5[C@H]4[C@H](O)[C@@H]4O[C@H]34)[C@H](O)[C@H]2O1` showed a composite z-score of -0.0336. Then `COc1cccc([C@H]2Oc3ccc(OC)cc3C(=NO[C@@H](C)c3cc(-c4c(C)cc(C)cc4C)no3)[C@@H]2O)c1`, with 0.843; and `CC(=O)OC[C@H]1O[C@H](C#CCCc2ccccc2)C=C[C@@H]1OC(C)=O`, with -0.332; and `CC(C)=CCCC(C)=CCON=C1C[C@@H](O)[C@@H](O)[C@@H]2[C@@H]3C(=O)N(C4CCCCC4)C(=O)[C@@H]3CC[C@H]12`, with 0.514.

The compound `COC(=O)[C@H](C)NC(=O)CCC1CC(OC(=O)NCc2ccc3c(c2)OCO3)CC2(CCCC(COC(=O)NCCc3ccc(Cl)cc3)O2)O1` (stereo partly specified) registered a composite z-score of -0.0478. To `COC(=O)[C@H](C)NC(=O)CCC1CC(OC(=O)NCCc2ccc(F)cc2)CC2(CCCC(COC(=O)NCC3CCCCC3)O2)O1` (stereo partly specified) belongs 0.191; to `CCN1C(=O)[C@H]2[C@H]3[C@H](O)[C@H](O)CC(=NO[C@H](C)c4cn([C@H](CO)Cc5ccccc5)nn4)[C@@H]3CC[C@H]2C1=O`, 1.39; to `CCN1C(C)=C(C(=O)OC)[C@@H](c2ccccc2)N2C(=O)[C@](O)(C(=O)OC)CC(C(C)=O)=C12`, -0.152.

In turn, `C=CC[C@@H]1C=C[C@H](ON=C(C)CCN2CCCCc3nc(C)c(C)cc32)[C@@H](CO)O1` gave a composite z-score of 0.155.

For the compound `CC(C)=NOC(C)CN1CCCCc2nc(C)c(C)cc21` (stereo unspecified), the composite z-score came to 0.045. To `CCOC(=O)[C@H](Cc1ccccc1)NC(=O)CCC1CC(OC(=O)NCCc2ccc(F)cc2)CC2(CCCC(COC(=O)NCCOc3ccccc3)O2)O1` (stereo partly specified) belongs 0.283; to `Cc1ccc(S(=O)(=O)N[C@@H]2COC(=O)CC=C[C@@H](C)[C@H](NS(=O)(=O)c3ccc(C)cc3)COC(=O)[C@H](C)NC(=O)CC=C[C@H]2C)cc1`, -0.108; to `CCOC(=O)CCN1C(=O)[C@H]2[C@H]3[C@H](O)[C@H](O)CC(=NOCC(C)C)[C@@H]3CC[C@H]2C1=O`, -0.412.

The compound `CC(=O)OC[C@H]1O[C@H](CCON=C(C)CCN2CCCc3nc(C)c(C)cc32)C=C[C@@H]1OC(C)=O` gave a composite z-score of 0.926. To `Cc1cc2c(nc1C)CCCCN2CC(O)CN1CCCc2nc(-c3ccc(Br)cc3)ccc21` (stereo unspecified) belongs 0.293; to `CC(C)(C)N1C(=O)[C@H]2[C@@H]3C(=CC[C@H]2C1=O)C(=O)[C@H]1O[C@H]1[C@H]3O`, -0.058. For `CC(CCN1CCCc2nc(C)c(C)cc21)=NOC[C@@H](C)[C@H](OCc1ccccc1)C(C)C`, the composite z-score is -0.432. To `CON=C(C)CCC(=O)OC[C@H]1O[C@H](C#Cc2ccccc2)C=C[C@@H]1Oc1ccc(C)cc1` belongs 0.232. Then `C[C@@H]1CC[C@@H](C(=O)O)N[C@H]1c1cccc(N2CCOCC2)c1`, with -0.581. To `O=C1C2=CC[C@H]3C(=O)N(C4CCCCC4)C(=O)[C@H]3[C@H]2[C@H](O)[C@@H]2O[C@H]12` belongs -0.17. As for `CCOC(=O)[C@H](Cc1ccccc1)NC(=O)CCC1CC(OC(=O)NCCc2ccc(F)cc2)CC2(CCCC(COC(=O)NCc3cccc(C(F)(F)F)c3)O2)O1` (stereo partly specified), the composite z-score turned out to be 0.137. To `O=C1[C@H]2[C@H]3[C@H](O)[C@H](O)CC(=NO[C@@H]4O[C@H](CO)[C@@H](O)[C@H](O)[C@H]4O)[C@H]3CC[C@H]2C(=O)N1C[C@@H]1CCCO1` belongs 0.041. Then `CC(CCC(=O)OC[C@H]1O[C@H](C#Cc2ccccc2)C=C[C@@H]1Oc1ccc(C)cc1)=NOC[C@@H](C)[C@H](OCc1ccccc1)C(C)C`, with -0.427; and `C[C@@H]1CC[C@H]2C(=O)OC(Cc3ccccc3)CN2[C@H]1c1ccc(Br)cc1` (stereo partly specified), with 0.509.

Consider `COC(=O)CC=C[C@@H](C)[C@@H](C=NOC[C@@H](O)COCc1ccco1)OC`, for which the composite z-score was found to be 0.0649. The compound `CCc1cc2c(nc1CC)CCN(CCC(C)=NOC[C@@H](C)[C@H](OCc1ccccc1)C(C)C)C2` had a composite z-score of -0.383. To `O=C1C2=CC[C@H]3C(=O)N(C[C@@H]4CCCO4)C(=O)[C@H]3[C@H]2[C@H](O)[C@@H]2O[C@H]12` belongs -0.246; to `CCOC(=O)CCN1C(=O)[C@H]2[C@H]3[C@H](O)[C@H](O)CC(=NNC(=O)OCC)[C@H]3CC[C@H]2C1=O`, -0.0069; to `COc1ccc2c(c1)O[C@@H](c1cccc(C(F)(F)F)c1)[C@H](O)C2=O`, 0.0318.

For the compound `COC(=O)CC=C[C@@H](C)[C@@H](C=NOC(C)CN1CCCCc2nc(C)c(C)cc21)NS(=O)(=O)c1ccc(C)cc1` (stereo partly specified), the composite z-score stood at 0.0618.

The record behind these values is PubChem BioAssay.
